Compound activity deposited in PubChem BioAssay by Johns Hopkins Ion Channel Center.
Compounds with a hit are over-represented: about 1.6% of the library has one in this group of screens.
KCNQ2 pot = potentiators of rat KCNQ2 potassium channel. Potassium voltage-gated channel subfamily KQT member 2 (Rattus norvegicus), O88943. CHO-K1 KCNQ2, FluxOR thallium flux fluorescence; hits give high values. B-score at 10 µM. actives 0.54% (n = 310,000). AID 2239, 2010;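 active = fluorescence ratio B-score at least 3 SD of library B-scores, with initial fluorescence B-score within 3 of them, cut at about 5.3 in these data; same plate scores as AID 2156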;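 also: B-score of peak minus minimum over baseline fluorescence ratio after K+ and Tl+ stimulus; positive B-score means potentiation of KCNQ2 with more thallium influx and brighter signal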
Target sequence (O88943 whole entry, looked up): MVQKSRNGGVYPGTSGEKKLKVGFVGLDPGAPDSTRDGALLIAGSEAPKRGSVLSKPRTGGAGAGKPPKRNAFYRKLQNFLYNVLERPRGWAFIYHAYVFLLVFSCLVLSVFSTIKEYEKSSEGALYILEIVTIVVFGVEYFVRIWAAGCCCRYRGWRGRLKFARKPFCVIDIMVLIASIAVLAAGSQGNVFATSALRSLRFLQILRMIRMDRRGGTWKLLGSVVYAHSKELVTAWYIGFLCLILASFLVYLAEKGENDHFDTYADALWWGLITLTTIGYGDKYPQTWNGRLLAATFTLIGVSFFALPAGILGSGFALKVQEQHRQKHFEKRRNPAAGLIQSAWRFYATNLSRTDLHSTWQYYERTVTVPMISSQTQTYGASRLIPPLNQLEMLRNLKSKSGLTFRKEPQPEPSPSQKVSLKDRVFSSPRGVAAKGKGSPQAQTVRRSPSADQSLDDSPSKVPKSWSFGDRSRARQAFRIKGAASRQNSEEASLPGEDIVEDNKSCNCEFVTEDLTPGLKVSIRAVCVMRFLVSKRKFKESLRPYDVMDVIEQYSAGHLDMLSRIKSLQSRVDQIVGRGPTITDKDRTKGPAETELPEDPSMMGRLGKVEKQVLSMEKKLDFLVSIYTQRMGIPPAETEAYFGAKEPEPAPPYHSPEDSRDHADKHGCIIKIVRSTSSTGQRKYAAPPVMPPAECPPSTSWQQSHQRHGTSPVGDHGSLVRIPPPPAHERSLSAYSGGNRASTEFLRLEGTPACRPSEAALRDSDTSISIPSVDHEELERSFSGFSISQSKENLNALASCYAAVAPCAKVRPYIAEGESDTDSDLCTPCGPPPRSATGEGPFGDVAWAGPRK
KCNQ2 block = rat KCNQ2 potassium channel inhibitors, primary screen, cell-based, CHO-K1, FluxOR thallium flux, B-score; Potassium voltage-gated channel subfamily KQT member 2 (Rattus norvegicus), O88943; 20 min; hits give low values; B-score at 10 µM; actives 1.1% (n = 310,000); AID 2156, 2009;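 active = fluorescence ratio B-score at most minus 3 library SDs, with starting brightness B-score within 2 library SDs, cut at about -5.5 in these data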
Numbers stand for hits; . = inactive; / = not tested or not shown.

SMILES	KCNQ2 pot	KCNQ2 block
COCCn1c(SCc2nnc(-c3ccccc3)o2)nc2sc3c(c2c1=O)CCC3	.	-6.63
O=C(Nc1ccc(F)cc1)c1sc(Cl)nc1-c1ccccc1	/	.
O=C(CCN1C(=O)C2C3CCC(C3)C2C1=O)Nc1ccc(F)cc1 (stereo not given)	.	.
CC1Cc2ccccc2N1C(=S)NC(=O)c1cccc(Br)c1 (stereo not given)	28	.
COc1cccc(OC)c1NC(=O)CN(C)S(=O)(=O)c1ccc2c(c1)OCCO2	/	.
COc1ccc(-c2cc(C)no2)cc1S(=O)(=O)N(C)c1ccc(C)c(C)c1	/	.
Cc1ccc(C)c(N=Nc2nc3ccccc3n2C)c1	.	-5.95
CCOC(=O)c1sc(-c2ccccc2)cc1NC(=O)Nc1ccc([N+](=O)[O-])cc1	/	.
C[C@@H]1CC=C[C@H]2[C@H]1C(=O)N(Cc1ccccc1)[C@H]2c1ccc(-c2ccc(F)cc2)cc1F	/	.
O=C(NCCc1csc(-c2ccc(C(F)(F)F)cc2)n1)c1cccs1	/	.
Nc1ccccc1SSc1ccccc1N	/	.
O=C(NC(=S)N1CCN(c2ccccn2)CC1)c1ccco1	/	.
Cc1ccccc1OCC(=O)NCC(c1cccs1)N1CCOCC1 (stereo not given)	/	.
Cc1c(C(=O)Nc2c(C)n(C)n(-c3ccccc3)c2=O)oc2ccc(Cl)cc12	.	.
Cc1ccc(NC(=O)C(C)Sc2nnc(-c3cccnc3)n2-c2ccccc2)cc1 (stereo not given)	.	.
CC1(C)CC(=O)C(C2=NC3(CCCCCC3)Cc3ccccc32)=C(O)C1	.	-5.8
CC1(C)CC(=O)C2=C(C1)OC1=C(C(=O)CC(C)(C)C1)C2c1ccc(O)cc1O	/	.
CC(C)(C)C1CCc2c(sc(NC(=O)c3cccs3)c2C(=O)N2CCCCC2)C1 (stereo not given)	.	-8.1
COc1ccc(CN2CCN(Cc3cc4ccccc4o3)CC2CCO)c(F)c1 (stereo not given)	/	.
COc1ccccc1CNC(=O)[C@H](Cc1c[nH]c2ccccc12)NC(=O)[C@@H]1Cc2ccccc2CN1	.	-6.8
Cc1ccc(S(=O)(=O)Nc2ccc(-c3nnc(SCC#N)n3C)cc2)cc1	.	.
CN(C(=O)CSCC(=O)O)C1CCCCC1	.	.
C(=N\Nc1nc(Nc2ccccc2)nc(N2CCCCC2)n1)/c1ccco1	/	.
CCOC(=O)c1c(-c2ccccc2)oc2ccc(OCC(O)CNCCN(C)C)cc12 (stereo not given)	.	-6.7
CCOC(=O)C1(CCc2ccccc2)CCN(Cc2ccc(C(=O)OC)cc2)CC1	.	-5.65
SMILES	KCNQ2 pot	KCNQ2 block
O=c1c(C=NCCN2CCNCC2)c(-c2ccccc2)[nH]n1-c1ccc([N+](=O)[O-])cc1	.	-7.04
O=C1c2ccccc2NC(c2ccc(F)cc2)N1Cc1ccco1 (stereo not given)	.	.
C/C(=N/NC(=O)C(C)n1nc(C)c([N+](=O)[O-])c1C)c1ccc(OCC(N)=O)cc1 (stereo not given)	/	.
CC1(C)NC(=O)N(CC(O)CN(c2ccccc2)S(=O)(=O)c2ccccc2[N+](=O)[O-])C1=O (stereo not given)	.	.
COc1ccccc1C1CC(c2cccs2)=Nc2ccccc2S1 (stereo not given)	/	.
COc1ccccc1CNCc1cc(Br)ccc1OC	.	.
Cc1cccc(/C=C/c2onc(C)c2S(=O)(=O)N2CCC(C(=O)N3CCCCCC3)CC2)c1	.	-5.99
Cc1nnc(SCC(=O)N(C)c2ccccc2)n1Cc1ccccc1	.	.
O=C(CSc1cccc2cccc(Cl)c12)NCc1cccs1	/	.
CCCCn1c(-c2ccncc2)nc2c1c(=O)[nH]c(=O)n2CC(C)C	/	.
Cc1nc2ccccc2c(=O)n1NC(=O)c1cccc(Cl)c1	.	.
CC(C)c1ccc(NC(=O)c2cccc(Br)c2)cc1	/	.
Cc1ccc(-n2ccnc(SCC(=O)NC3CCCCC3)c2=O)cc1F	.	.
Cc1sc(NC(=S)NC(=O)C(C)(C)C)c(C(N)=O)c1C	/	.
Cc1ccc(NC2CCCN(C(=O)CSc3ccncc3)C2)cc1C (stereo not given)	/	.
O=C(NCC1CCCC(CNC(=O)N2CCc3ccccc32)C1)N1CCc2ccccc21 (stereo not given)	.	-5.8
CCCCCC1(C)NC(=S)N(c2ccccc2)N1 (stereo not given)	/	.
COc1ccc(C(=O)/C=C/c2cn(CC(O)CN3CCN(C)CC3)c3ccccc23)cc1OC (stereo not given)	/	.
O=C(CN(Cc1ccccc1)S(=O)(=O)c1ccc(Br)cc1)NCc1ccco1	.	-6.6
CC(NC(=O)/C=C/c1ccc(Br)cc1)c1ccccc1 (stereo not given)	.	.
O=C(CNS(=O)(=O)c1ccc(Br)s1)NCc1ccc(F)cc1	.	-5.9
COC(=O)[C@H](Cc1ccccc1)NC(=O)c1cc(COc2c(F)cccc2F)on1	.	.
O=C(Nc1cc(Sc2nc3ccccc3s2)cc([N+](=O)[O-])c1)c1ccccc1F	.	-6.03
Cc1cccc(C(=O)c2cnc3ccccc3c2-c2ccccc2)c1	.	-6.4
Cc1onc(-c2ccccc2)c1C(=O)NCCc1c[nH]c2ccccc12	.	-5.7
